# DAX1 inh-1 = inhibitors of human orphan nuclear receptor DAX1 (NR0B1). P51843. HEK293 Gal4-DAX1 luciferase reporter, luminescence. inhibition, % at 6.75 µM. hit rate 0.99% among 340,000. AID 504766;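 active means inhibition above the mean over all tested compounds plus 3 SD, cut at about 4.2% in these data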;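 further: 0% = DAX1-transfected cells with DMSO and 100% = empty-vector control cells with DMSO; inhibition shows as a rise in luminescence from relieved DAX1 repression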
# ssDAF12 agonist = S. stercoralis DAF-12 activation, primary screen; HEK293 ssDAF-12/GRIP1 lit1-tk-luc reporter, luminescence; % of 3 µM dafachronic acid response; activation, % at 6.8 µM; hit rate 1% among 370,000; AID 652126;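 active means activation above the mean over all tested compounds plus 3 SD, cut at about 0.9% in these data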;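 further: 0% = DMSO-only wells and 100% = 3 µM delta7-dafachronic acid wells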
# hcDAF-12 act = activates DAF-12 receptor from parasite H. contortus | activation, % at 6.8 µM | hit rate 1.4% among 370,000 | HEK293 hcDAF-12 lit1-tk-luc reporter, luminescence; 0% DMSO, 100% Δ7-dafachronic acid;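 active means activation above the mean of all tested compounds plus 3 SD, cut at about 5.5% in these data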;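 further: 100% = response to 3 µM Δ7-dafachronic acid high control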
# hgDAF12 agonist = hgDAF-12 agonism, primary luciferase screen | HEK293 GAL4-hgDAF12 UAS-luciferase reporter, agonist luminescence; normalized to butyrate control | activation, % at 6.8 µM | hit rate 1.8% among 370,000;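 active means activation above a cutoff set at the mean of all screened compounds plus 3 SD, cut at about 10% in these data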;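 further: 0% = DMSO wells and 100% = sodium butyrate wells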
# DAX1 inh-2 = blocks DAX1 repression of SF-1 activated StAR promoter; hit rate 1.1% among 370,000; inhibition, % at 6.8 µM; HEK293T StAR-luciferase reporter, SF-1/DAX-1 repression relief;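 active means inhibition above the mean over all tested compounds plus 3 SD, cut at about 3.6% in these data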;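 further: 0% = DAX-1 cells with DMSO and 100% = cells lacking DAX-1 with DMSO; higher inhibition means more luminescence from relief of DAX-1 repression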
# LXRb hcDAF ctr = LXR-beta agonism as hcDAF-12 counter-screen. shares compounds with hcDAF-12 act. HEK293 Gal4-LXR tk-luc reporter, luminescence, 24 h; normalized: DMSO 0%, positive control 100%. activation, % at 6.8 µM. 3,400 tested, under 10 active;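 active means mean percent activation of the reporter above a cutoff set as the average over tested compounds plus their standard deviation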
# Target sequence (P55055 whole entry, looked up, the tested form may be a part): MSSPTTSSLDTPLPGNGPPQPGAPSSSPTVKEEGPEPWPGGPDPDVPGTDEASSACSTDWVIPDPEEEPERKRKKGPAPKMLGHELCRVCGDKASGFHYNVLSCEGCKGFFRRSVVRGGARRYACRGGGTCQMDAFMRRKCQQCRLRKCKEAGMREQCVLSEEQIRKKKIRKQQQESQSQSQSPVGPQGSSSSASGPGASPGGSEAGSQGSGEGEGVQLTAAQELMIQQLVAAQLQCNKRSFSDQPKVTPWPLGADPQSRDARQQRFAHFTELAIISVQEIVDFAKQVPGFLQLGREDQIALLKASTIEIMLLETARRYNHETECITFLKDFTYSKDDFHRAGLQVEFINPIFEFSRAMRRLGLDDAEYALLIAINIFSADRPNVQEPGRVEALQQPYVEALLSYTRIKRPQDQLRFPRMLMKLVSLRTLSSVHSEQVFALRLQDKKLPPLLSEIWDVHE
# hcDAF12 conf = hcDAF-12 agonism, confirmation assay; shares compounds with hcDAF-12 act; HEK293 hcDAF-12 lit1-tk-luc reporter, luminescence; % of Δ7-dafachronic acid response; activation, % at 6.8 µM; hit rate 61% among 3,400; AID 743032;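 active means mean activation across triplicate tests above the threshold derived from the earlier primary screen, cut at about 5.5% in these data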;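 further: 0% = DMSO only wells and 100% = 3 µM Δ7-dafachronic acid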
# Starred values were filed as active, the others as inactive; x = no result shown. Rows were chosen to be rich in hits. Some 4.1% of all compounds tested hit in one or more screens of this group.
SMILES,DAX1 inh-1,ssDAF12 agonist,hcDAF-12 act,hgDAF12 agonist,DAX1 inh-2,LXRb hcDAF ctr,hcDAF12 conf
CCS(=O)(=O)N1CCN(Cc2c[nH]c3ccccc23)CC1,-1,0,7.4*,9,1,0,3
CCOc1ccccc1C(=O)NCCNC(=O)c1ccccc1OCC,2,-2,-1,-1,0,x,x
Cc1[nH]c2ccccc2c1/C=N/NC(=O)c1ccc(N)cc1,1,0,5,2,0,x,x
CC1CCCC(C)N1C(=O)c1cc(-c2ccc3c(c2)OCO3)on1 (stereo not drawn),1,0,6.6*,11*,2,1,5
O=C(NC1CCCCCC1)c1ccc(OCC2CCCO2)cc1 (stereo not drawn),2,0,9.8*,7,2,1,4
Cc1c(NC(=O)c2nn3c(C(F)(F)F)cc(-c4ccccc4)nc3c2Cl)c(=O)n(-c2ccccc2)n1C,-1,-1,6.8*,2,0,0,-1
O=C(NC1CCCCN(Cc2cccc(F)c2)C1=O)c1cccc(F)c1 (stereo not drawn),x,-2,-1,-2,-1,x,x
COc1ccc(-c2nc3n(c2C)Cc2ccccc2-3)cc1,4,2.2*,9.9*,12*,1,1,7.5*
O=C1c2c(-c3ccc(Br)cc3)noc2CCN1Cc1cn(Cc2cccnc2)nn1,x,-1,-1,-1,-1,x,x
Cc1ccc(C(=O)Oc2oc(-c3ccccc3)nc2C=Nc2ccc(N(C)C)cc2)cc1,2,1.8*,8.1*,12*,2,0,1
COc1ccc(C)c2sc(=NC(=O)C(C)C)n(C)c12,0,-1,2,-1,-1,x,x
CCCC1CCC2(CCCN2CCOC(=O)Nc2cccc(Cl)c2)CC1 (stereo not drawn),x,-1,2,2,x,x,x
O=C(NC1CCCCC1)c1ccc2c(c1)OCO2,0,0,8.3*,8,1,0,4
O=C(/C=C/Nc1ccc(F)cc1)c1cccs1,0,1.7*,11*,12*,4.5*,2,18*
COc1cc(Cc2nc3ccc(S(=O)(=O)N4CCOCC4)cc3[nH]2)cc(OC)c1OC,0,-2,8.0*,1,-1,0,-1
COc1ccc(-c2cc3ccccc3oc2=O)cc1NC(=O)c1ccc(Br)o1,3,0,3,6,0,x,x
COC(=O)[C@H](CC1(c2cn(S(=O)(=O)CC[Si](C)(C)C)c3ccccc23)C(=O)Nc2ccccc21)NC(=O)OC(C)(C)C (stereo partly drawn),x,-1,4,1,x,x,x
CC(=O)c1c(CC(=O)O)[nH]n(-c2nc3ccccc3s2)c1=O,1,0,6.6*,7,2,0,5
c1cnc2c(OCc3nc4ccccc4[nH]3)cccc2c1,2,1.2*,11*,8,2,1,9.6*
COc1ccc(O)c(-c2cc(-c3ccccc3Cl)[nH]n2)c1,3,0,7.5*,7,1,0,4
O=C(Nc1ccc(Oc2ccccc2)cc1)C1CCCN1S(=O)(=O)c1cccc2cccnc12 (stereo not drawn),x,-2,-6,-1,-3,x,x
N/C(Cc1cccc2ccccc12)=N\OC(=O)c1cccs1,1,x,x,x,x,x,x
O=C(c1cc2ccccc2oc1=O)N1CCOCC1,3,0,6.7*,11*,3,1,5.6*
COc1ccc(-n2c(SCC(=O)NCC3CCCO3)nc3c([nH]c4ccccc43)c2=O)cc1 (stereo not drawn),0,0,7.3*,3,0,0,3
COc1ccccc1C(=O)Nc1cc(Cl)ccc1O,0,0,9.8*,3,0,0,5.8*
SMILES,DAX1 inh-1,ssDAF12 agonist,hcDAF-12 act,hgDAF12 agonist,DAX1 inh-2,LXRb hcDAF ctr,hcDAF12 conf
C=CCN1[C@H](C#N)[C@@H](c2ccc(Br)cc2)[C@H]1CO,x,-1,0,-3,1,x,x
O=C(O)C(Cc1ccccc1)N1C(=O)c2ccccc2C1=O (stereo not drawn),-2,-1,0,-2,0,x,x
O=C(NCC1CCCCC1)c1cccc([N+](=O)[O-])c1,2,-1,0,3,0,x,x
CCCCNC(=O)C1(C(=O)c2ccc(OC)cc2)CC(c2ccccc2C(F)(F)F)=NO1 (stereo not drawn),x,-2,-2,-2,-1,x,x
CN(C)C1=NCCN1CCCC1CCCC1,2,-1,-1,0,0,x,x
O=C(CSc1nnc2ccccn12)N1CCc2ccccc21,2,0,7.3*,13*,3,1,5.7*
O=C(OCc1cn(Cc2cc(F)ccc2F)nn1)N1CCOCC1,x,0,3,-3,-1,x,x
CC(C)(C)n1ncc2c(=O)n(CC(=O)Nc3ccc(Cl)cc3)cnc21,0,-1,-2,0,0,x,x
COc1ccc(-c2nc(N=Nc3ccc(O)cc3)n[nH]2)cc1,-1,-1,-2,6,0,x,x
CCOC(=O)c1sc(=NC(=O)c2cccs2)n(C)c1C,1,2.5*,7.8*,17*,3,2,23*
CC(C)Cn1cc(C(=O)NCCCN2CCCC2=O)c2c3ccccc3n(C)c2c1=O,1,-1,1,-1,0,x,x
O=C(NC1CCCCN(Cc2ccc(Cl)cc2)C1=O)c1ccc(-c2ccccc2)cc1 (stereo not drawn),x,-2,-6,-4,-3,x,x
N#C/C(=C/c1ccc(N2CCCCC2)cc1)c1cccc(F)c1,0,-1,8.8*,7,1,1,2
COC(=O)C1CN(Cc2cn(Cc3ccc(C)cc3)nn2)CCS(=O)(=O)N1Cc1ccc(Cl)cc1 (stereo not drawn),x,-1,-4,-4,-3,x,x
CCCN(CCC)S(=O)(=O)c1cccc(-c2csc(C)n2)c1,0,-1,-2,-2,-1,x,x
Cc1ccc(OCCN2CCOCC2)cc1C,1,-1,1,2,0,x,x
COC(=O)C1CN(Cc2cn(CCOC(C)=O)nn2)CCS(=O)(=O)N1Cc1ccccc1 (stereo not drawn),x,-1,0,2,0,x,x
Cc1cc(=O)oc2cc(O)cc(OCc3ccccc3)c12,-1,-2,-3,-3,-2,x,x
CCCCCCCCN1C(=O)[C@@H](CC(=O)NCCCOC)C[C@@]2(C(=O)OC)C1=C[C@H](C(C)C)O[C@@H]2C1CC1,x,-1,-2,-1,-1,x,x
CCCS(=O)(=O)Nc1c(C(=O)OC)[nH]c2ccccc12,-1,-1,10*,1,0,0,4
O=C(CCS(=O)(=O)c1ccccc1)Nc1ccc(F)cc1F,x,-1,-2,4,0,x,x
Oc1ccccc1-c1cc(-c2ccc(F)cc2)n[nH]1,11*,4.3*,19*,22*,3,2,19*
Cc1occc1C(=O)Nc1ccc2c(c1)OCO2,1,0,1,6,1,x,x

# Screens as filed in PubChem.
